Assay outcomes: PubChem BioAssay, National Center for Advancing Translational Sciences (NCATS)
An excerpt weighted towards active compounds, which were near 2.8% of everything screened.
Pol kappa inh: blocks human DNA polymerase kappa activity. Q9UBT6. purified Pol kappa, fluorescent DNA synthesis assay, 10 min. Potency, µM (titrated, usually from 107 µM), without a hit: at the highest dose activity, negative = inhibition, usual class: inhibitors. 0.53% of 400,000 active. AID 588579; further: potency means the concentration at half of the fitted maximal effect; on the % scale 0 is the no-effect control and ±100 the full control effect
Target sequence (Q9UBT6 whole entry, looked up): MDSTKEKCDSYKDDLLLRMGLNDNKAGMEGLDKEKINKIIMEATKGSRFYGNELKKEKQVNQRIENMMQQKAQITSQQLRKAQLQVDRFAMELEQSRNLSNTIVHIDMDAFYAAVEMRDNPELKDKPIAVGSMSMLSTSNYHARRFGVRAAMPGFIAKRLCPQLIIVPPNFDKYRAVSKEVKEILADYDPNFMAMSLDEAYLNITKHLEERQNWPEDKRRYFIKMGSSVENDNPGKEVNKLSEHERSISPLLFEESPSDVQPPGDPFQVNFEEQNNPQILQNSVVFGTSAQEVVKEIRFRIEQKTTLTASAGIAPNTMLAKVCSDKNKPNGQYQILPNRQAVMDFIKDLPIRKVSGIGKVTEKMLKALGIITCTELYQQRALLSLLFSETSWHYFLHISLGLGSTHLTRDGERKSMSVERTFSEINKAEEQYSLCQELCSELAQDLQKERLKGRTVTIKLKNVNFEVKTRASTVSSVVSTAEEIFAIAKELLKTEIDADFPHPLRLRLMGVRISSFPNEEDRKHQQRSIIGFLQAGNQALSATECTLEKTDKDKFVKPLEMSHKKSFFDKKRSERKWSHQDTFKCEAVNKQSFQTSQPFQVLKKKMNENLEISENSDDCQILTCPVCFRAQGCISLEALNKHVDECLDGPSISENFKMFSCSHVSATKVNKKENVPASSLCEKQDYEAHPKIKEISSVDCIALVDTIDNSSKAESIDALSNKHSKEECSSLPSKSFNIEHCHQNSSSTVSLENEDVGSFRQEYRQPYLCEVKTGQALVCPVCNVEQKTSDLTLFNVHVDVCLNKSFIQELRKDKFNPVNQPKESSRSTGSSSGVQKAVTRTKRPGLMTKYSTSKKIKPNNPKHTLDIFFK
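Kinetic fluorescence screen: compound preincubated 15 min RT with 10 nM enzyme; 50 nM substrate (final) initiates; reads at 0/10 min.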
Pol beta inh: inhibitors of human DNA polymerase beta | P06746 | Potency, µM (titrated, usually from 114 µM), without a hit: at the highest dose activity change, negative = inhibition, most hits filed as inhibitors | 1.3% of 340,000 active | Pol beta primer extension/strand displacement, fluorescence kinetic; further: potency means the concentration at half of the fitted maximal effect; on the % scale 0 is the no-effect control and ±100 the full control effect
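Homogeneous kinetic assay of primer extension and strand displacement by 10 nM Pol beta, preincubated 15 min at room temperature with compound before 50 nM substrate (final) was added. Read at 0 and 10 min; four-parameter Hill fit.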
Pol eta inh: blocks human DNA polymerase eta activity; Q9Y253; AID 588591; recombinant Pol eta, fluorescent DNA replication assay; Potency, µM (doses to about 114 µM), without a hit: at the top dose activity change, negative = inhibition, actives largely listed as inhibitors; 1.2% of 390,000 active; further: potency means the concentration at half of the fitted maximal effect; on the % scale 0 is the no-effect control and ±100 the full control effect
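Fluorescent replication assay: 50 nM final substrate added after a 15 min room-temperature compound preincubation with 10 nM enzyme. Signal taken at 0 min and again at 10 min.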
FEN1 inhibitor: inhibitors of human flap endonuclease 1; P39748; Recombinant FEN1 flap cleavage, fluorescence, 15 min; Potency, µM (top dose mostly 114 µM), for inactives: top-dose activity change, negative = inhibition, actives largely listed as inhibitors; 0.35% of 390,000 active; further: potency means the concentration at half of the fitted maximal effect; on the % scale 0 is the no-effect control and ±100 the full control effect; nearly all actives have a fitted effect of over 65% in size
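Reaction started by adding substrate (50 nM final) to 10 nM enzyme after 15 min room-temperature compound preincubation. Reads at 0 and 15 min, with data normalized and fitted to a four-parameter Hill equation.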
PI5P4Ka inh: inhibitors of human PI5P4K alpha; P48426; PI5P4Kalpha enzyme, ADP-Glo luminescence, 60 min; hits give low values; max response, %; 1.2% of 330,000 active; active means max response of -50% or lower; inconclusive means between -30% and -50%; inactive means -30% or higher; further: value at the top dose of about 77 µM; on the % scale 0 is the no-effect control and ±100 the full control effect
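Compounds were pin-transferred onto PI5P4Kalpha and substrate in HEPES pH 7.4 buffer with EGTA, CHAPS and 5% DMSO. ATP (5 microM final) started the reaction, which ran 60 minutes at room temperature before ADP-Glo detection.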
Pol iota inh: blocks human DNA polymerase iota activity; 1% of 390,000 active; Pol iota fluorescent replication assay, 10 min; Q9UNA4; Potency, µM (series often up to 115 µM), without a hit: top-dose activity, negative = inhibition, hits mostly inhibitors; AID 588590; further: potency means the concentration at half of the fitted maximal effect
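Fluorescent replication assay read twice, at 0 min and 10 min after adding 50 nM (final) substrate. Enzyme (10 nM) and compounds were first incubated 15 min at room temperature; enzyme-free buffer wells were negative controls.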
* hit, by the source's call; ? = inconclusive; / = no result given; [ ] = remark or other dose. Unless noted, the call rests on the fitted dose curve; in most records, active means well fitted curve in the direction sought with a large enough effect; inconclusive means small, poorly fitted or top-dose-only effect, or another doubt; inactive means no such curve, though single readings can be large; an effect the other way counts as inactive or inconclusive.

SMILES | Pol kappa inh | Pol beta inh | Pol eta inh | FEN1 inhibitor | PI5P4Ka inh | Pol iota inh
O=C(NCC1CCCO1)c1nn2c(C(F)(F)F)cc(-c3cccs3)nc2c1Br (centres undefined) | -6.8% | 31.9% | 2.8% | 5.4% | -10.6 | 87.5%
Cc1c(Br)c(O)c(Br)c(O)c1/C=N/n1c(-c2ccccc2)n[nH]c1=S | 35.5µM* | 50.1µM* | 3.16µM* | 35.5µM* | -83.0* | 7.94µM*
CC1CCCN(Cc2c(O)ccc3c2O/C(=C\c2ccco2)C3=O)C1 (centres undefined) | 35.5µM* | 12.6µM* | 44.7µM* | ? | ? | 1.58µM*
O=C(NC(C(=O)N/N=C/c1cccnc1)c1n[nH]c(=O)c2ccccc12)c1ccccc1 (centres undefined) | 3.8% | 5.3% | -14.8% | -5.6% | -2.9 | 29.8%
O=C(NCc1cccnc1)c1cc2nc(-c3ccc4c(c3)OCO4)cc(C(F)(F)F)n2n1 | -4.6% | 0.2% | 1.1% | -14.5% | -0.8 | 16.9%
NS(=O)(=O)c1ccc(-c2ccc(/C=C3\NC(=S)NC3=O)o2)cc1 | 50.1µM* | 10.7% | 79.4µM* | 50.1µM* | -65.9* | 10µM*
COC(=O)c1sc(N2C(=O)C(O)=C(C(=O)c3ccc(C)o3)C2c2ccc([N+](=O)[O-])cc2)nc1C (centres undefined) | -10.2% | 2.9% | ? | 3.5% | -82.9* | 7.1%
COc1ccccc1NS(=O)(=O)c1cc(NC(=O)c2[nH]c(C)c(C(C)=O)c2C)ccc1N1CCOCC1 | -8.1% | 13.9% | -10.5% | 1.0% | 6.6 | 5.0%
CCc1cccc(NC(=O)C(c2ccccc2)N2Cc3ccccc3C2=O)c1 (centres undefined) | -12.2% | 5.9% | -13.0% | -15.1% | / | -11.8%
O=C(O)c1cccc(NC(=O)c2ccc(COc3ccc(Cl)cc3)cc2)c1 | -22.2% | ? | 6.4% | -9.9% | -7.2 | -0.9%
Cn1c(=O)[nH]c(=O)c2c1[nH]c(=S)n2CCCc1ccccc1 | -12.2% | 43.3% | ? | ? | -52.1* | -27.7%
CCN(CC(=O)NCc1ccc(F)cc1)C(=O)C1CCN(S(=O)(=O)c2ccc(C(C)C)cc2)CC1 | -4.5% | / | -6.2% | -11.9% | -4.4 | 21.0%
COc1ccccc1NCC(=O)c1ccc(Cl)cc1 | -2.8% | 89.1µM* | ? | 4.5% | -0.1 | 36.9%
O=C(COC(=O)c1ccc[n+]([O-])c1)Nc1ccc(Cl)cc1[N+](=O)[O-] | -10.6% | / | -4.2% | -7.0% | -22.3 | -4.4%
COc1cc(NC(=O)Cn2cnc(S(=O)(=O)N3CCc4ccccc43)c2)cc(OC)c1OC | 5.0% | -1.2% | -18.9% | 0.5% | -9.2 | 10.0%
COC(=O)C1CCN(CC(=O)Nc2sc3c(c2C#N)CCC3)CC1 | -1.1% | 39.8µM* | ? | -2.5% | -13.3 | -34.5%
CCOC(=O)N1CCC(NC(=O)c2cccc3c2C(=O)N(c2ccc(OC)cc2)C3)CC1 | 50.1µM* | 10µM* | 17.8µM* | -1.2% | ? | ?
C=CCOc1ccc(-c2n[nH]c(=S)o2)cc1 | 1.1% | 27.1% | -18.1% | 2.8% | -60.0* | 156.4%
Cc1ccc(N2CC(C(=O)OCC(=O)Nc3ccc(Cl)cc3)CC2=O)cc1 (centres undefined) | -6.0% | / | -11.0% | -8.5% | 16.3 | 79.4µM*
